Experiment [1] is described as follows: small molecules captured by biotinylated probe aFSTL3 – biochemical, small-molecule microarray, fluorescence 635/667, stem cell growth factor project, primary screen (AID 1064).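 Further: measures binding of the biotinylated anti-FSTL3 antibody to printed compounds.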 The settings on record: higher = more signal.
Experiment [2] in a line: binders from COS7 lysate, DM2A8 probe, primary screen, torsin A project, cell lysate, small-molecule microarray, fluorescence 635/667 (AID 1065). The settings on record: higher = more signal, COS7 lysate expressing mutant human TOR1A.
Experiment [3] is described as follows: small molecules captured by biotinylated probe aFGF2 – biochemical, small-molecule microarray, fluorescence 635/667, stem cell growth factor project, primary screen (AID 1067).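 Further: measures binding of biotinylated aFGF2 protein to printed compounds on slides; z-score merges feature fluorescence and signal-to-noise across triplicate slides.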 The following applies: higher = more signal.
Experiment [4] in a line: small molecules captured by biotinylated probe aFGF10 – biochemical, small-molecule microarray, fluorescence 635/667, stem cell growth factor project, primary screen (AID 1071).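 Further: score merges 667 nm spot intensity and signal to noise from triplicate slides.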 The settings on record: higher = more signal.
The target in experiment [5] is Neurogenic locus notch homolog protein 2 (Homo sapiens) (UniProt Q04721). In words: small molecules binding Notch2 protein – biochemical, small-molecule microarray, 635 nm fluorescence, stem cell growth factors, primary screen (AID 1073). The following applies: higher = more signal.
Experiment [6] addresses Pro-neuregulin-1, membrane-bound isoform (Homo sapiens) (UniProt Q02297). In words: small molecules binding neuregulin-1 protein – biochemical, small-molecule microarray, fluorescence 635/667, psychiatric disease protein project, primary screen (AID 1075).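 Further: score combines 667 nm spot fluorescence with signal to noise.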 The following applies: NRG1 binding, 635 nm fluorescence, higher = more signal.
In experiment [7] the test system is Neuregulin-1 EGF-like domain. Put plainly: small molecules binding NRG1 EGF domain – biochemical, small-molecule microarray, 635 nm fluorescence, primary screen (AID 1081).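 Further: binding of the protein to compounds printed on small-molecule microarray slides.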 The settings on record: higher = more signal.
Experiment [8] can be described thus: FRG1 expression reporter modulators in myotubes – cell-based, C2C12 myotubes, firefly/Renilla luciferase, luminescence, FRG1 inhibition for FSHD, primary screen (AID 1084). The settings on record: FRG1 promoter luciferase, higher = more signal, called active from +8 up or from −8 down.
The nature of experiment [9]: small molecules captured by biotinylated probe aFST – biochemical, small-molecule microarray, fluorescence 635/667, stem cell growth factor project, primary screen (AID 1086).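 Further: score merges 667 nm fluorescence with signal-to-noise of each printed compound spot.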 The following applies: higher = more signal.
A short description of experiment [10]: binders of probe aHhip on microarray, primary screen, stem cell growth factor project, biochemical, small-molecule microarray, fluorescence 635/667 (AID 1087).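 Further: score merges spot fluorescence at 667nm with spot signal to noise ratio.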 The settings on record: higher = more signal.
In experiment [11] the test system is PRMT1 (protein arginine N-methyltransferase 1). Put plainly: small molecules binding arginine methyltransferase PRMT1 – biochemical, small-molecule microarray, 635 nm fluorescence, primary screen (AID 1088).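 Further: binding of Prmt1 protein to compounds spotted on small-molecule microarray slides.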 The following applies: higher = more signal.
A short description of experiment [12]: growth effects on S. cerevisiae YJM789 – YJM789 clinical isolate, OD600, 24 h, basal, primary screen (AID 1089).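 Further: growth of clinical yeast isolate S. cerevisiae YJM 789 seeded 1000 cells per well; test concentration not given here.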 The following applies: higher = more signal, called active from +8 up or from −8 down.
The nature of experiment [13]: S. pombe growth modifiers, basal conditions – strain 972, OD600, 24 h, no modulator, primary screen (AID 1090).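 Further: basal condition with compound alone and no growth modifier present; test concentration not given here.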 The settings on record: S. pombe 972 growth, higher = more signal, called active from +8 up or from −8 down.
A short description of experiment [14]: budding yeast growth modifiers under rapamycin – strain BY4716, OD600, 96 h, primary screen (AID 1091). Further: test concentration not given here. The settings on record: S. cerevisiae BY4716 + rapamycin, higher = more signal, called active from +8 up or from −8 down.
Experiment [15] has as its target Torsin-1A-interacting protein 2 (Homo sapiens) (UniProt Q8NFQ8). In words: small molecules binding lysate-expressed LULL1 – cell lysate, human LULL1 lysate, 635/667 nm fluorescence, primary screen (AID 1092).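 Further: probe is lysate of COS7 cells overexpressing human LULL1; score merges per-feature 667 nm fluorescence with signal-to-noise.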 The following applies: small-molecule microarray, hLULL1 lysate binding, 635 nm fluorescence; higher = more signal.
Experiment [16] can be described thus: optical density change of DRC41 E. coli – strain DRC41, OD650, 24 h, E. coli filamentation project, primary screen (AID 1093).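 Further: MC1000 strain lacking acrAB efflux and sulA so SOS filamentation is blocked; test concentration not given here.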 The settings on record: E. coli DRC41 growth, higher = more signal, called active from +8 up or from −8 down.
The nature of experiment [17]: probe aLefty2 binding to arrayed compounds – biochemical, biotinylated probe, 635/667 nm fluorescence, primary screen (AID 1094).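 Further: score merges spot fluorescence near 667 nm with spot signal-to-noise ratio.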 The settings on record: small-molecule microarray, higher = more signal.
Experiment [18] relates to Noggin (protein binding on small-molecule microarray). In words: small molecules binding Noggin protein – biochemical, 635/667 nm fluorescence, primary screen (AID 1095).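 Further: score merges 667 nm feature fluorescence with signal to noise over triplicate slides.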 The settings on record: 635 nm fluorescence, higher = more signal.
Experiment [19] concerns the target Neurogenic locus notch homolog protein 3 (Homo sapiens) (UniProt Q9UM47). In words: small molecules binding NOTCH3 protein – biochemical, 635/667 nm fluorescence, primary screen (AID 1096). The settings on record: small-molecule microarray, 635 nm fluorescence, higher = more signal.
Experiment [20] in a line: probe aEGFR binding to arrayed compounds – biochemical, biotinylated probe, 635/667 nm fluorescence, primary screen (AID 1097).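 Further: probe is a biotinylated anti-EGFR antibody binding compounds printed on slides; score combines fluorescence near 667 nm and signal to noise of each spot.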 The settings on record: small-molecule microarray, higher = more signal.

Each structure is given as a SMILES string. Active and inactive are the calls of the source.

Pro-neuregulin-1, membrane-bound isoform (Homo sapiens), sequence (Q02297 whole entry, looked up, the tested form may be a part, canonical isoform): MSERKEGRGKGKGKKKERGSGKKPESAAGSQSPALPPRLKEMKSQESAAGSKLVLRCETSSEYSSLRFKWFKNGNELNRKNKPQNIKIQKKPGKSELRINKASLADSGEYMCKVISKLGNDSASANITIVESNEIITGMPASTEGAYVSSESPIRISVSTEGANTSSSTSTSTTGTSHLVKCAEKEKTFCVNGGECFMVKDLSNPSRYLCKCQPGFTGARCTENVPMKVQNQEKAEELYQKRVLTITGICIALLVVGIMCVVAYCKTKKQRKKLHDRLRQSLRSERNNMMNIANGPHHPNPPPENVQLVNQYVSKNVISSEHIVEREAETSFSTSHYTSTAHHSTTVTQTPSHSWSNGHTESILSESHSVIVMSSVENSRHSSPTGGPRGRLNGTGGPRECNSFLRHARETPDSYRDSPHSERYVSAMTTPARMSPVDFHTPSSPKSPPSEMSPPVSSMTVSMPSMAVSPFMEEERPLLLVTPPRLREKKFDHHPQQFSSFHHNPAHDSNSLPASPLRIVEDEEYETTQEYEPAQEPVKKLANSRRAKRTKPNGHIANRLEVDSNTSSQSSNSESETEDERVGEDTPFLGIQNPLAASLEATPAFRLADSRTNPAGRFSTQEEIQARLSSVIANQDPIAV
Neurogenic locus notch homolog protein 3 (Homo sapiens), sequence (Q9UM47 whole entry, looked up): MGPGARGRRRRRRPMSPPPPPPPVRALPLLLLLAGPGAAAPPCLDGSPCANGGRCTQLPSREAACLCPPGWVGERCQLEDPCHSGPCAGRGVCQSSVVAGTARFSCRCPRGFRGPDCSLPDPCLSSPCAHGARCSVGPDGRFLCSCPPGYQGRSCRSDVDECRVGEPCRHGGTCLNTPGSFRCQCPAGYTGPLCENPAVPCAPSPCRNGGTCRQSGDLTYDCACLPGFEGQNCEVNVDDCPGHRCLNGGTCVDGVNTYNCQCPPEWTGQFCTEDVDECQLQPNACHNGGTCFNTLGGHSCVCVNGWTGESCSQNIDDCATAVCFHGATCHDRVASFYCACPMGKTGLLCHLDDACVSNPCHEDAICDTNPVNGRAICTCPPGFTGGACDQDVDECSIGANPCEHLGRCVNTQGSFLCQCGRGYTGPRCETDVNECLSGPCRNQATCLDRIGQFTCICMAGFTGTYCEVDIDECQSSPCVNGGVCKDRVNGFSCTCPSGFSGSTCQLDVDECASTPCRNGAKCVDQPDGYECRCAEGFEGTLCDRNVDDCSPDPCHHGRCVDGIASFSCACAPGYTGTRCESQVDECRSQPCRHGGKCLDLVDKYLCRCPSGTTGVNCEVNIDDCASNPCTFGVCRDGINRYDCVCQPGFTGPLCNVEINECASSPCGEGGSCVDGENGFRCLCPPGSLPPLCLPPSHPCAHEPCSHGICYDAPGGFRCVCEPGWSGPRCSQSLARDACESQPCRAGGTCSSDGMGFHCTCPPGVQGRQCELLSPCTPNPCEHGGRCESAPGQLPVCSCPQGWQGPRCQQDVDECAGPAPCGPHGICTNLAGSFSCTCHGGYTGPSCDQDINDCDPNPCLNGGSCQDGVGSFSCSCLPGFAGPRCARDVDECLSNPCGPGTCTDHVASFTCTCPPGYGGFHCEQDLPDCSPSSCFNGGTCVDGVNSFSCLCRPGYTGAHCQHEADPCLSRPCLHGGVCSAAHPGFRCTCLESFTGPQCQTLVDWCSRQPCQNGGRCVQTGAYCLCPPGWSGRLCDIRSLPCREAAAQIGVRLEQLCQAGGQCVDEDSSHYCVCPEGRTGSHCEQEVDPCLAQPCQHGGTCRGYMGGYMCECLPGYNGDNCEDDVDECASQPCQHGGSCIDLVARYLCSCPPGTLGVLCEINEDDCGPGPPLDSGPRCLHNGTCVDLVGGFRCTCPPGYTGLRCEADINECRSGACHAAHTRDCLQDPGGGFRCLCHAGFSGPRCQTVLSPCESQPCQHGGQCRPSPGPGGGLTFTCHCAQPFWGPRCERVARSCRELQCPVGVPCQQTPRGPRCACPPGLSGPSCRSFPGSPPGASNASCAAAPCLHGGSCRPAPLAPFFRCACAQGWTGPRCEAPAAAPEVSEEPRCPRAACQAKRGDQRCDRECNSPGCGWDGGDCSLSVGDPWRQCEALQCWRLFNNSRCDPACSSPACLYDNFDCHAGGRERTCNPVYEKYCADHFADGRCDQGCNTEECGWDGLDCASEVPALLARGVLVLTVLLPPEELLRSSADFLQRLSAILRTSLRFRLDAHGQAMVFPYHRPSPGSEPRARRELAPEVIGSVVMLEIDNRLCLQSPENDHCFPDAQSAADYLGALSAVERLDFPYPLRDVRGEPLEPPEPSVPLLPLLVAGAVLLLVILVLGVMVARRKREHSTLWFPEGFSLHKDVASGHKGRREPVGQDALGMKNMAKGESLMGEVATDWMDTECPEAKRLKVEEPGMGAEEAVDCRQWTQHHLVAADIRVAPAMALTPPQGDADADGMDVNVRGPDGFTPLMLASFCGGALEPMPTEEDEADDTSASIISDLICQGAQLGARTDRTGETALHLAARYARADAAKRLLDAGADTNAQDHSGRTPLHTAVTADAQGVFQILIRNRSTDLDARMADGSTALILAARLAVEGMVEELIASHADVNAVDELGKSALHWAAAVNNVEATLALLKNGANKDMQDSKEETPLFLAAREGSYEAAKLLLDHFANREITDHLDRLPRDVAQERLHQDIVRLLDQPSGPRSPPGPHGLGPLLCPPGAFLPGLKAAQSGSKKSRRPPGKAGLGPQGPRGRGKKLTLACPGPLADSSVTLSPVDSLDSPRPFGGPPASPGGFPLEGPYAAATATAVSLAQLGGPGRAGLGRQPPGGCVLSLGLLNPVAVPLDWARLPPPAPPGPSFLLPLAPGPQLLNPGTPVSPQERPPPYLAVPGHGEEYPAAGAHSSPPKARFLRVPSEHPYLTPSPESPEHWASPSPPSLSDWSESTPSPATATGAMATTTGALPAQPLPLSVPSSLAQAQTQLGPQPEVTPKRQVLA
Torsin-1A-interacting protein 2 (Homo sapiens), sequence (Q8NFQ8 whole entry, looked up): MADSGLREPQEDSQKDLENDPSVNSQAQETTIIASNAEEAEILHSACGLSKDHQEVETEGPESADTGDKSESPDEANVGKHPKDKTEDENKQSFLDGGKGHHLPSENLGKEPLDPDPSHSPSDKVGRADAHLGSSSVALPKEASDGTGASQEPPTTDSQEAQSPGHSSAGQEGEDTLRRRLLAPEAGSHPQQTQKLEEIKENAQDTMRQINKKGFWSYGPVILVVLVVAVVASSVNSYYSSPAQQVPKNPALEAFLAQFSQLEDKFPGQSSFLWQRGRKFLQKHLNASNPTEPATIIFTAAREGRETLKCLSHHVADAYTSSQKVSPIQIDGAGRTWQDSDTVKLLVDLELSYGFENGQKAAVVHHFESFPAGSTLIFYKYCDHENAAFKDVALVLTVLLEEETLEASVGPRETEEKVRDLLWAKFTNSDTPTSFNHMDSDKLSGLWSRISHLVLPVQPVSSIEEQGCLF

Regarding `COCCOC(=O)N1C(=O)[C@@]2(c3cc(C#CCNC(N)=O)ccc31)[C@H](C(=O)N1CCN(c3ncccn3)CC1)[C@H]1C(=O)O[C@H](c3ccccc3)[C@H](c3ccccc3)N1[C@@H]2c1ccc(O)cc1`, the composite z-score in experiment [1] was -1.35; in experiment [2], 0.0122; in [3], -0.282; in [4], -0.129; in experiment [5], -1.15; in experiment [6] it was -0.37. For the same compound, the composite z-score in experiment [7] was -0.475; in experiment [9], -0.874; in experiment [10], -0.769; in experiment [11] it was -0.479; in experiment [15], 1.37; in [17], -0.547. The composite z-score in experiment [18] is -1.27; in experiment [19], -0.637; in experiment [20], -0.384. In addition, the z-score in [8] is -1.04 (inactive); in [12], -0.357 (inactive); in experiment [13], -0.562 (inactive); in experiment [14] it was 0.0816 (inactive); in [16], -0.324 (inactive).

Consider `Cc1cccc([C@H]2C[C@H]3C(Br)=C[C@@]2(CO)C(=O)[C@]32CO2)c1`, for which the composite z-score in [1] was -0.053; in experiment [2], -0.65; in experiment [3] it was -0.125; in experiment [4], 0.0924; in experiment [5] it was -0.368; in experiment [6], 0.131. Further, the composite z-score in experiment [7] is 0.708; in experiment [9] it was 0.275; in experiment [10], -0.0994; in experiment [11] it was 0.378; in experiment [15] it was 2.39; in experiment [17], -0.114. Further, the composite z-score in experiment [18] was 0.783; in [19], 0.353; in experiment [20], -0.219. The z-score was 1.46 (inactive) in experiment [8]; -1.54 (inactive) in experiment [12]; -2.89 (inactive) in experiment [13]; -0.75 (inactive) in experiment [14]; -0.316 (inactive) in experiment [16].

With `COc1ccc([Si](C)(C)[C@H]2[C@H](CC(=O)N3CCC[C@H]3CO)O[C@@]3(C(=O)N(Cc4cccc(N5CCCCC5=O)c4)c4ccccc43)[C@@H]2C)cc1`, the composite z-score in experiment [1] was -0.381; in [2] it was 0.519; in experiment [3] it was -0.126; in experiment [4], 0.682; in experiment [5] it was 0.757; in experiment [6], 0.836. For the same compound, the composite z-score in experiment [7] was 1.14; in [9] it was 0.0346; in experiment [10] it was -0.0296; in [11] it was 1.52; in experiment [15] it was 1.98; in [17], -0.174. In addition, the composite z-score in experiment [18] is 1.23; in experiment [19] it was 1.09; in experiment [20] it was -0.139. Moreover, the z-score in [8] is -3.74 (inactive); in experiment [12], -0.439 (inactive); in [13], 0.294 (inactive); in experiment [14], -1.23 (inactive); in experiment [16], 0.561 (inactive).

Consider `CCCCN1CC=CC23O[C@@H]4/C=C\CCCOC(=O)C4[C@H]2C(=O)N(CCCCCCO)[C@@H]3C1=O` (stereo not given in full), for which the composite z-score in experiment [1] was 0.179; in experiment [2], -0.619; in experiment [3] it was -0.144; in experiment [4], -0.785; in experiment [5], -0.868; in [6], 2.04. Moreover, the composite z-score was 1.15 in experiment [7]; -1.09 in [9]; -0.0994 in experiment [10]; 0.988 in experiment [11]; 3.56 in [15]; -0.19 in [17]. In addition, the composite z-score in experiment [18] is -0.676; in experiment [19], -0.0185; in experiment [20] it was -0.262. Also, the z-score was -1.38 (inactive) in [8]; -0.917 (inactive) in experiment [12]; -0.818 (inactive) in experiment [13]; -0.771 (inactive) in experiment [14]; 1.79 (inactive) in [16].

Regarding `COCCCNC(=O)[C@@]1(Cc2ccccc2I)c2ccccc2C(=O)N(C2CCCCC2)[C@H]1c1ccc(CO)cc1`, the composite z-score is -0.101 in experiment [1]; 0.346 in [2]; -0.0064 in experiment [3]; 0.527 in [4]; 0.452 in [5]; 0.857 in [6]. For the same compound, the composite z-score was 1.35 in [7]; -0.729 in experiment [9]; -0.0994 in [10]; 1.51 in experiment [11]; 2.97 in [15]; -0.106 in [17]. For the same compound, the composite z-score is 0.556 in experiment [18], 0.337 in experiment [19] and -0.0512 in experiment [20]. Further, the z-score in experiment [8] is -4.02 (inactive); in [12], -1.83 (inactive); in experiment [13] it was -0.856 (inactive); in [14], -1.11 (inactive); in [16], 0.0355 (inactive).

These data come from PubChem BioAssay.
